From PubChem BioAssay
Calls of active or inactive are those of the source.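 How the source made its calls, unless noted: active means inhibition above 20% together with a positive visual image hit; inconclusive means visual image hit but inhibition not above 20%; inactive means no visual image hit.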

Columns and labels:
[1] = inhibitors of TNFa-induced NFkB p65 translocation, primary screen, imaging, HUVEC, MLSMR starter and 10KST1 sets (AID 438); details: HUVEC TNFa-induced p65 nuclear translocation; cell count: measured here: nuclei count (cytotoxicity indicator), at 2.08 µM; inhibition: at 2 µM, stronger effect = higher value, 0% TNFa-plus-vehicle, 100% no-TNFa wells;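 further: compound added about 3h40 before a 20 min TNFalpha stimulation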;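 on inhibition: signal is the nuclear over cytoplasmic p65 intensity ratio per well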
[2] = inhibitors of mutant huntingtin aggregation, primary screen, imaging, exon1htt(103Q)mCFP cells, high-content imaging (AID 483;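 active means visual image review flags a hit and inhibition of aggregation exceeds 20%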;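 further: compound exposure lasted 3 days before fixation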;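 on nuclei count: percent of the per-plate median nuclei count of sample wells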); details: exon1htt(103Q)mCFP cell line, aggregate imaging, at 2 µM; inhibition of aggregation: stronger effect = higher value; nuclei count: measured here: cell count, toxicity
[3] = inhibitors of E-selectin induction by TNFa, primary screen, imaging, HUVEC, immunofluorescence, MLSMR starter and 10KST1 sets (AID 487;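 active means visually confirmed hit in the image check and inhibition above 20%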;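 on inhibition: signal is fraction of cell area covered by stained E-selectin grains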;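 on nuclei count: 100% = median nuclei count of all wells on the same plate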); details: HUVEC TNFalpha-induced E-selectin immunofluorescence imaging, at 2 µM; inhibition: stronger effect = higher value; nuclei count: measured here: cell number, toxicity
[4] = biological target: Voltage-gated potassium channel subunit beta-2 (Rattus norvegicus) (UniProt P62483); assay: KvBeta enzyme negative modulators, primary screen, biochemical, NADPH fluorescence (AID 622;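 active means fluorescence slope higher than the sample average by over 3 SD, cut at about -0.22 in these data, passing the limit was not always enough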;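 further: slope of raw intensity against log time taken from 70 to 1610 s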); details: recombinant KvBeta, 4-cyanobenzaldehyde reduction, at 10 µM, stronger effect = higher value
Sequence of Voltage-gated potassium channel subunit beta-2 (Rattus norvegicus) (P62483 whole entry, looked up): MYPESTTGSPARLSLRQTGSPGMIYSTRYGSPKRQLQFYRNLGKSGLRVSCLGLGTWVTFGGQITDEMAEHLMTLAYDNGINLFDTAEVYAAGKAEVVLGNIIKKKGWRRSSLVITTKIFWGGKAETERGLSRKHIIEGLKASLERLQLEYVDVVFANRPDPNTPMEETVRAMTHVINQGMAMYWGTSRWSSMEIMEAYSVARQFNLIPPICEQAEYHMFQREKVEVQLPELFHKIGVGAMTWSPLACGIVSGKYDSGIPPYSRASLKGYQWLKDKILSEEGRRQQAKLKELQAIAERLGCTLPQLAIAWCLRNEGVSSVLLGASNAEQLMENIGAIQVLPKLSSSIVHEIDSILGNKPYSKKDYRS

[5] = biological target: Voltage-gated potassium channel subunit beta-2 (Rattus norvegicus) (UniProt P62483); assay: KvBeta positive modulators, primary screen, biochemical, NADPH fluorescence (AID 623;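 active means NADPH fluorescence slope more negative than the mean of all samples by about 3 SD, 99.7% confidence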;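 further: fluorescence intensity change per second fitted from 20 to 320 s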); details: Recombinant KvBeta, NADPH fluorescence decrease slope, 10 min; at 10 µM; stronger effect = lower value
[6] = biological target: Alpha-2C adrenergic receptor (Homo sapiens) (UniProt P18825); assay: modulators of alpha2C/GIRK thallium flux, primary screen, cell-based, HEK293 alpha2C/GIRK1/2 (AID 624;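 active means fluorescence slope after compound addition differing from the mean of all screened samples at 99.7% confidence, in either direction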;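 further: slope of fluorescence ratio to pre-addition baseline per second over 15 to 24 s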); details: thallium flux BTC fluorescence, at 10 µM, actives lie on both sides
Sequence of Alpha-2C adrenergic receptor (Homo sapiens) (P18825 whole entry, looked up): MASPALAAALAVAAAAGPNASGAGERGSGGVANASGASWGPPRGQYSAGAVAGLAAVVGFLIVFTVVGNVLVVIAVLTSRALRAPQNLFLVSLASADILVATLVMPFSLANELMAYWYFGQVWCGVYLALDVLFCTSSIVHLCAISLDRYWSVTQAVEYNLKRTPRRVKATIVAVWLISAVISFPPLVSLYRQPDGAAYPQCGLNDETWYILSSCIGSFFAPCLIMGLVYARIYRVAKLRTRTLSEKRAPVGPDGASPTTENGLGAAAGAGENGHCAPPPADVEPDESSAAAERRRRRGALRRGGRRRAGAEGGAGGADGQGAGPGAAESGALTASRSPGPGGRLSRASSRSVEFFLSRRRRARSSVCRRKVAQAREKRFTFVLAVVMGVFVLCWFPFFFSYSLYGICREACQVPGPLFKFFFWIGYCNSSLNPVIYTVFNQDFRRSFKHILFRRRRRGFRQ

[7] = inhibitors of Sendai virus-induced IRF3 signaling, primary screen, TLR/RLR signaling modifier project, cell-based, Sendai virus stimulus, luciferase, 10K MLSCN set (AID 602276;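 active means inhibition at or above 50% at 10 µM; inactive means inhibition below 50%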;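 further: firefly luciferase from ISG56 promoter only with Renilla not read in this screen; 0% = Sendai virus plus DMSO and 100% = medium plus DMSO without virus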); details: HEK293 RL24 IRF3 luciferase reporter, at 10 µM, stronger effect = higher value
[8] = inhibitors of poly I:C-induced TLR3 signaling, primary screen, cell-based, poly I:C stimulus, luciferase, 10K MLSCN set (AID 602277;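 active means inhibition of the reporter signal at or above 50%; inactive means inhibition below 50%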); details: HEK293-TLR3 RL24 IRF3 luciferase reporter, at 10 µM, stronger effect = higher value

| SMILES | cell count [1] | inhibition [1] | inhibition of aggregation [2] | nuclei count [2] | inhibition [3] | nuclei count [3] | fluorescence slope [4] | NADPH fluorescence slope [5] | slope [6] | inhibition [7] | inhibition [8] |
| --- | --- | --- | --- | --- | --- | --- | --- | --- | --- | --- | --- |
| O=C(NC(C(=O)c1ccccc1)N1CCOCC1)c1cccs1 (stereo not drawn) | 629 | -14.3% (inactive) | 19.4% (inactive) | 72.3% | -2.1% (inactive) | 101% | -0.311 (inactive) | -5.7e-05 (inactive) | 0.00609 (inactive) | -18.2% (inactive) | -23.5% (inactive) |
| CCN(CC(=O)Nc1ccc(S(N)(=O)=O)cc1)S(=O)(=O)c1cc(C)ccc1OC | 432 | -0.3% (inactive) | -6.5% (inactive) | 118% | -51.7% (inactive) | 132% | -0.425 (inactive) | -4.7e-05 (inactive) | 0.0034 (inactive) | -18.9% (inactive) | 19.6% (inactive) |
| COc1ccc(OCCSc2nc3ccccc3n2CC(=O)O)cc1 | 321 | -9.2% (inactive) | -1.3% (inactive) | 108% | -133% (inactive) | 133% | -0.356 (inactive) | -5.2e-05 (inactive) | 0.00591 (inactive) | 16.6% (inactive) | 20.3% (inactive) |
| CCOC(=O)c1cc2sc(C)cc2n1CC(=O)NCc1ccc(F)cc1 | 560 | -19.6% (inactive) | -31% (inactive) | 98.7% | -35.8% (inactive) | 124% | -0.382 (inactive) | -4.5e-05 (inactive) | 0.00466 (inactive) | 6.92% (inactive) | 16.7% (inactive) |
| CC(=O)NC(Cc1c[nH]c2ccccc12)C(=O)OCC(=O)Nc1cc(C)on1 (stereo not drawn) | 505 | 9.6% (inactive) | 0.7% (inactive) | 110% | -0.6% (inactive) | 97.6% | -0.376 (inactive) | 1.5e-05 (inactive) | 0.00598 (inactive) | -5.34% (inactive) | 8.03% (inactive) |
| O=C(COC(=O)c1ccccc1O)Nc1ccc(OC(F)F)cc1 | 674 | 5.1% (inactive) | -8.4% (inactive) | 103% | -64.8% (inactive) | 136% | -0.543 (inactive) | 7.7e-06 (inactive) | 0.00583 (inactive) | -13.8% (inactive) | -42.2% (inactive) |
| CCc1[nH]nc2c1C(c1cccc(OC(=O)N3CCOCC3)c1)C(C#N)=C(N)O2 (stereo not drawn) | 393 | -20.5% (inactive) | -8.9% (inactive) | 98.5% | 9.4% (inactive) | 87.2% | -0.563 (inactive) | -2e-05 (inactive) | 0.00573 (inactive) | 20.6% (inactive) | 22.7% (inactive) |
| COc1ccccc1NC(=O)CSc1nnc(CC(=O)Nc2ccccc2)n1C | 455 | 4.9% (inactive) | -6.2% (inactive) | 89.5% | -44% (inactive) | 103% | -0.442 (inactive) | 3.5e-06 (inactive) | 0.0033 (inactive) | 8.73% (inactive) | 20.7% (inactive) |
| COc1cccc(NC(=O)C2CCCN2C(=O)Nc2cccc(F)c2)c1 (stereo not drawn) | 584 | -15.1% (inactive) | -3.6% (inactive) | 86.9% | -62.2% (inactive) | 111% | -0.512 (inactive) | -5.6e-05 (inactive) | 0.00468 (inactive) | 9.51% (inactive) | 8.88% (inactive) |
| COc1ccccc1CNC(=O)CCNC(=O)Cn1ccc2ccccc2c1=O | 749 | -23.7% (inactive) | 8.2% (inactive) | 107% | -16.3% (inactive) | 116% | 0.0111 (inactive) | -1.6e-05 (inactive) | 0.00394 (inactive) | 7.16% (inactive) | 6.29% (inactive) |
| O=c1[nH]c(/C(=N\O)c2ccccc2)no1 | 462 | 2% (inactive) | -5% (inactive) | 109% | -11.8% (inactive) | 111% | -0.421 (inactive) | -0.000106 (inactive) | 0.00496 (inactive) | 7.11% (inactive) | 24.8% (inactive) |
| CCC(=O)N(CCCN(C)C)c1nc(-c2cc(OC)ccc2OC)cs1 | 392 | 7.8% (inactive) | -4.4% (inactive) | 106% | -14.7% (inactive) | 116% | -0.623 (inactive) | -6.2e-05 (inactive) | 0.00293 (inactive) | 19.4% (inactive) | 27% (inactive) |
| O=C(CSc1nnc(Cc2cccs2)n1Cc1ccco1)Nc1cccc(Cl)c1 | 677 | -3.5% (inactive) | -13.8% (inactive) | 108% | -30.1% (inactive) | 116% | -0.397 (inactive) | 1.1e-05 (inactive) | 0.0045 (inactive) | 13.6% (inactive) | 31.6% (inactive) |
| O=C(COC(=O)C12CC3CC(CC(O)(C3)C1)C2)N1CCN(S(=O)(=O)c2ccc(Cl)cc2)CC1 | 371 | 4.7% (inactive) | 0.7% (inactive) | 95.7% | -72.7% (inactive) | 97.2% | -0.33 (inactive) | -1.9e-05 (inactive) | 0.00661 (inactive) | 8.77% (inactive) | 18% (inactive) |
| Cc1noc(/C=C/N(C)C)c1S(=O)(=O)N1CCCC(C(=O)NCCC2=CCCCC2)C1 (stereo not drawn) | 518 | 0.9% (inactive) | -2.1% (inactive) | 105% | -25.3% (inactive) | 115% | -0.548 (inactive) | -1.2e-05 (inactive) | 0.00579 (inactive) | 1.59% (inactive) | -0.365% (inactive) |
| CCN1CCN(c2ncnc3c2cnn3-c2ccc(C)cc2C)CC1 | 561 | 1.3% (inactive) | -28.5% (inactive) | 94.2% | 1.5% (inactive) | 112% | -0.538 (inactive) | -1.4e-05 (inactive) | 0.00772 (inactive) | 10.8% (inactive) | 18.9% (inactive) |
| c1cnc2c(SCc3ccc(-c4nnco4)cc3)cccc2c1 | 431 | 11.7% (inactive) | -3.7% (inactive) | 100% | -23.1% (inactive) | 107% | -0.586 (inactive) | -4.6e-06 (inactive) | 0.00482 (inactive) | -53.9% (inactive) | -92.3% (inactive) |
| Cc1cc(NC(=O)CCOc2ccccc2)no1 | 403 | -11.8% (inactive) | -20.8% (inactive) | 113% | 35.5% (inactive) | 64.3% | -0.455 (inactive) | -5e-05 (inactive) | 0.00305 (inactive) | 6.04% (inactive) | 23.9% (inactive) |
| CCCNc1nc(N2CCOCC2)nc(N2CCOCC2)n1 | 193 | -17.4% (inactive) | 23.8% (inactive) | 92.2% | 3.6% (inactive) | 91.7% | -0.498 (inactive) | -2.3e-05 (inactive) | 0.00617 (inactive) | -9.95% (inactive) | 18.9% (inactive) |
| COC(=O)c1ccccc1NC(=O)C1CCN(S(=O)(=O)c2cc(C)ccc2OC)CC1 | 607 | 3.6% (inactive) | -20.2% (inactive) | 111% | -76.8% (inactive) | 123% | -0.454 (inactive) | -2.4e-07 (inactive) | 0.00507 (inactive) | 18.9% (inactive) | 28.7% (inactive) |
| Cc1ccc(-c2cn3nc(C)c(C)nc3n2)cc1 | 778 | -23.3% (inactive) | -5.7% (inactive) | 119% | -35.5% (inactive) | 121% | -0.007 (active) | -3.4e-06 (inactive) | 0.00494 (inactive) | 20% (inactive) | 1.39% (inactive) |
| COc1cccc(-n2nc(C(=O)Nc3ccc4c(c3)OCO4)c3ccccc3c2=O)c1 | 741 | 1.6% (inactive) | -5.9% (inactive) | 98.3% | -27% (inactive) | 118% | -0.601 (inactive) | -3.9e-05 (inactive) | 0.0101 (inactive) | 3.08% (inactive) | -20.2% (inactive) |
| CCCCc1n[nH]c2c1C(=O)CC(C)(C)C2 | 712 | -28.4% (inactive) | 3.8% (inactive) | 113% | -75.3% (inactive) | 120% | -0.449 (inactive) | -4.7e-05 (inactive) | 0.00506 (inactive) | 3.68% (inactive) | 19.2% (inactive) |
| Cc1ccc(C(c2sc3ncnn3c2O)N2CC(C)CC(C)C2)cc1 (stereo not drawn) | 628 | -2.4% (inactive) | 14.8% (inactive) | 80.8% | -22.9% (inactive) | 101% | -0.58 (inactive) | -5.6e-05 (inactive) | 0.00795 (inactive) | 10.9% (inactive) | 35.9% (inactive) |
| O=C(Nc1ccc(F)cc1)N(CCCN1CCOCC1)Cc1cc2cc3c(cc2[nH]c1=O)OCO3 | 633 | -3% (inactive) | -34.9% (inactive) | 105% | -27.7% (inactive) | 114% | -0.362 (inactive) | -4.4e-05 (inactive) | 0.00497 (inactive) | 15.6% (inactive) | 28.6% (inactive) |
| Cc1ccc(C2c3sc(=O)[nH]c3SC3C(=O)NC(=O)C32)cc1 (stereo not drawn) | 401 | 6.1% (inactive) | 11.3% (inactive) | 88.3% | -18% (inactive) | 99.5% | -0.558 (inactive) | -2.2e-05 (inactive) | 0.00486 (inactive) | 1.16% (inactive) | 58.9% (active) |
| COCCn1c(SCC(=O)Nc2ccc3c(c2)OCCO3)nc2c(c1=O)SC(C)C2 (stereo not drawn) | 715 | -4.4% (inactive) | -19.9% (inactive) | 106% | -36.9% (inactive) | 116% | -0.413 (inactive) | 3.3e-05 (inactive) | 0.00496 (inactive) | -10.2% (inactive) | -0.542% (inactive) |
| O=C(Cn1ccc2ccccc2c1=O)Nc1ccc2c(c1)OCO2 | 231 | -1.8% (inactive) | 1% (inactive) | 103% | 0% (inactive) | 91.4% | -0.602 (inactive) | -4.5e-05 (inactive) | 0.00747 (inactive) | 0.207% (inactive) | -4.72% (inactive) |
